KCNQ2 enhance – enhances the rat KCNQ2 potassium channel; CHO-K1 KCNQ2, FluxOR thallium flux fluorescence; stronger effect = higher value; 310,000 compounds, 0.54% hits; B-score at 10 µM; O88943; AID 2239;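 active means fluorescence ratio B-score at least 3 SD of library B-scores, with initial fluorescence B-score within 3 of them, cut at about 5.3 in these data; same plate scores as AID 2156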;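 further: B-score of peak minus minimum over baseline fluorescence ratio after K+ and Tl+ stimulus; positive B-score means potentiation of KCNQ2 with more thallium influx and brighter signal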
KCNQ2 inh – blocks the rat KCNQ2 potassium channel. B-score at 10 µM. O88943. 310,000 compounds, 1.1% hits. CHO-K1 KCNQ2, FluxOR thallium flux, 20 min; stronger effect = lower value;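 active means fluorescence ratio B-score at most minus 3 library SDs, with starting brightness B-score within 2 library SDs, cut at about -5.5 in these data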
KCNQ2 block conf – rat KCNQ2 channel inhibition, confirmatory screen; KCNQ2-expressing cells, thallium flux; stronger effect = lower value; 1,000 compounds, 57% hits; activity change, negative = inhibition, % at 10 µM; shares compounds with KCNQ2 inh;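 further: 0% = vehicle wells and values are ratio percent relative to vehicle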
KCNQ1 spec – KCNQ2 inhibitor that also affects human KCNQ1 channel | shares compounds with KCNQ2 inh | KCNQ1-expressing cells, FluxOR thallium flux fluorescence; stronger effect = lower value | activity change, negative = inhibition, % at 10 µM | 1,000 compounds, 15% hits;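 active means activity change at least 3 SD of negative controls below their mean in both duplicate wells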;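 further: CHO cells stably transfected with KCNQ1 and depolarized by potassium stimulus; peak minus minimum fluorescence over baseline after thallium addition; 0% = vehicle negative control and -100% = blank without thallium stimulus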
Target sequence (P51787 whole entry, looked up): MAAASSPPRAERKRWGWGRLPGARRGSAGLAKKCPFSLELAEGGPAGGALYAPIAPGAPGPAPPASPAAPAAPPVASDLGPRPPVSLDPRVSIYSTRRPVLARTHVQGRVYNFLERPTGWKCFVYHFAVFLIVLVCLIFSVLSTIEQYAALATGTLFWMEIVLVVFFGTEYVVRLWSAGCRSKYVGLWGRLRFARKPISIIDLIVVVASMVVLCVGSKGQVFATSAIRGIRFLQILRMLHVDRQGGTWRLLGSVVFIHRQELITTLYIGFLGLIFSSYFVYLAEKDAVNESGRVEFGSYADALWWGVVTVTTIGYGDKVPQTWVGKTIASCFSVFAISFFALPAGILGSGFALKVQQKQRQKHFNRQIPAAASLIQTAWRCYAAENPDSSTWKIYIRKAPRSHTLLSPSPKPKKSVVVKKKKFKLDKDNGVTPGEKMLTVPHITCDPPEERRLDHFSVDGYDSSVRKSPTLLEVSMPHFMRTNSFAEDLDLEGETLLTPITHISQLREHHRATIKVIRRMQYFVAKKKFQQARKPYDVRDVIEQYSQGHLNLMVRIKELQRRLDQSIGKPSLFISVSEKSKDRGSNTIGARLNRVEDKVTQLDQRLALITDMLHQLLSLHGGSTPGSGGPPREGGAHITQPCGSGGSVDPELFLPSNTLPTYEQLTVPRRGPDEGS
CHO parental ctr – activity in parental CHO cells lacking KCNQ2. shares compounds with KCNQ2 inh. thallium flux counter-screen; stronger effect = lower value. activity change, % at 10 µM. 1,000 compounds, 14% hits;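 further: 0% = vehicle negative controls with stimulus buffer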
KCNQ2 patch conf – confirmation of rat KCNQ2 potassium channel inhibitors | shares compounds with KCNQ2 inh | KCNQ2-expressing cells, automated patch clamp current | calls only at 10 µM | 550 compounds, 49% hits
* hit, by the source's call. Most compounds without a hit are left out; they make up all but 1.6% or so of the library. Unless noted, how the calls were made is not given here.

CN(CCOc1ccc(Br)cc1)CC(O)COc1ccc(C#N)cc1 (stereo not given) was read as KCNQ2 inh inactive.
Screening Cc1ccccc1OCC(=O)Nc1ccccc1N1CCCCC1 returned KCNQ2 enhance -10.5, KCNQ2 inh -10.5*, KCNQ2 block conf -26.0%*, KCNQ1 spec inactive, CHO parental ctr inactive and KCNQ2 patch conf active.
Cc1ccc(C(=O)N/C(=C\c2ccc(-c3ccc(Cl)cc3)o2)C(=O)NCCCN(C)C)cc1 was read as KCNQ2 enhance -7.19, KCNQ2 inh -7.19*, KCNQ2 block conf -17.5%*, KCNQ1 spec inactive and CHO parental ctr inactive.
`COc1ccc(CCN(Cc2cc3cc(C)cc(C)c3nc2Cl)C(=O)C2CC2)cc1` gave KCNQ2 enhance -8.59, KCNQ2 inh -8.59*, KCNQ2 block conf -32.0%*, KCNQ1 spec inactive, CHO parental ctr inactive and KCNQ2 patch conf inactive.
Screening C=CCOc1ccccc1CNCCc1ccc(S(N)(=O)=O)cc1 returned KCNQ2 inh inactive.
`CCCCn1c(N)c(N(CCOC)C(=O)c2ccc3c(c2)C(=O)N(c2cc(C)ccc2C)C3=O)c(=O)[nH]c1=O` gave KCNQ2 enhance 0.96 and KCNQ2 inh inactive.
For CN(C(=S)Nc1ccc(F)cc1)C(c1ccccc1)c1ccccc1 the results were KCNQ2 inh inactive.
COc1ccc(C2=NS(=O)(=O)N(C)C(C(=O)NCc3ccc4c(c3)OCO4)=C2)cc1OC was read as KCNQ2 enhance 2.4 and KCNQ2 inh inactive.
For O=C(CCNC(=O)C1CCN(S(=O)(=O)c2ccc(F)cc2)CC1)NCc1ccccc1Cl the results were KCNQ2 inh inactive.
Screening O=C(NC1CCCCC1)C(c1ccc(F)cc1)N(CCCN1CCOCC1)C(=O)c1ccc(CN2CCOCC2)o1 (stereo not given) returned KCNQ2 enhance 0.14 and KCNQ2 inh inactive.
CC1Cc2ccccc2N1C(=O)CNc1ccccc1N1CCCCC1 (stereo not given) was read as KCNQ2 enhance -8.36, KCNQ2 inh -8.36*, KCNQ2 block conf inactive, KCNQ1 spec inactive and CHO parental ctr inactive.
`CN(c1ccccc1)S(=O)(=O)c1cccc(NC(=O)c2ccc3ncsc3c2)c1` gave KCNQ2 enhance -7.42, KCNQ2 inh -7.42*, KCNQ2 block conf inactive, KCNQ1 spec inactive and CHO parental ctr inactive.
`CCC(Oc1ccccc1)C(=O)Nc1ccccc1N1CCCC1` (stereo not given) gave KCNQ2 inh inactive.
For O=C(c1ccco1)[C@@H]1[C@@H]2C(=O)N(c3ccccc3)C(=O)[C@@H]2C2c3ccccc3C=CN21 (stereo not given in full) the results were KCNQ2 inh inactive.
`O=C1CCN(Cc2ccc([N+](=O)[O-])cc2)CCN1[C@H](CO)c1ccccc1` gave KCNQ2 enhance 0.01 and KCNQ2 inh inactive.
`COc1ccc(S(=O)(=O)N2CCC(C(=O)NCC3CCCCC3)CC2)cc1` gave KCNQ2 enhance 1.21 and KCNQ2 inh inactive.
COc1ccc(CNC(=O)CN(Cc2ccc(Cl)cc2)S(=O)(=O)c2ccccc2)cc1 was read as KCNQ2 enhance -7.45, KCNQ2 inh -7.45*, KCNQ2 block conf -29.5%*, KCNQ1 spec inactive, CHO parental ctr inactive and KCNQ2 patch conf inactive.
`CCOc1ccccc1/C=C(\C#N)C(=O)NC1CC1` gave KCNQ2 inh inactive.
Screening Cc1ccccc1C(=O)Oc1cccc(Nc2ncnc3ccccc23)c1 returned KCNQ2 enhance -9.62, KCNQ2 inh -9.62*, KCNQ2 block conf inactive, KCNQ1 spec inactive and CHO parental ctr inactive.
Cc1ccc(CN(Cc2cccnc2)C(=O)CN2C(=O)COc3ccccc32)o1 was read as KCNQ2 inh inactive.
For O=C(Nc1ccc2c(c1)OCCO2)c1cc2sccc2n1Cc1ccccc1 the results were KCNQ2 inh inactive.
`COc1cc(NC(=S)NCc2cccnc2)cc(OC)c1OC` gave KCNQ2 enhance 0.03 and KCNQ2 inh inactive.
Screening O=C(NCc1ccccc1)C(c1ccccc1)N(C(=O)c1csnn1)C1CCCC1 (stereo not given) returned KCNQ2 enhance 1.12 and KCNQ2 inh inactive.
Screening O=C(/C=C/c1cccc(Cl)c1)N1CCC(Cc2ccccc2)CC1 returned KCNQ2 enhance -10.9, KCNQ2 inh -10.9*, KCNQ2 block conf -35.0%*, KCNQ1 spec -41.0%*, CHO parental ctr -34.0%* and KCNQ2 patch conf active.
`Cc1ccnc(SC2CC(=O)N(c3ccc(F)cc3)C2=O)n1` (stereo not given) gave KCNQ2 enhance 0.03 and KCNQ2 inh inactive.
Screening CN(Cc1ccccc1)C(=O)COc1ccc(Br)cc1Cl returned KCNQ2 inh inactive.
Screening O=C(Sc1nnc(-c2ccccc2)o1)N1c2ccccc2Sc2ccccc21 returned KCNQ2 enhance -6.84, KCNQ2 inh -6.84*, KCNQ2 block conf inactive, KCNQ1 spec inactive and CHO parental ctr inactive.
`Cc1cccc2cc(C(c3nnnn3C3CCCC3)N3CCOCC3)c(=O)[nH]c12` (stereo not given) gave KCNQ2 enhance -7.84, KCNQ2 inh -7.84*, KCNQ2 block conf -24.5%*, KCNQ1 spec inactive, CHO parental ctr inactive and KCNQ2 patch conf active.
COC(CNC(=O)C1CCN(S(=O)(=O)c2cccc3nsnc23)CC1)OC was read as KCNQ2 enhance 0.47 and KCNQ2 inh inactive.
Cc1ccccc1OCC(=O)Nc1cc(Cl)ccc1Oc1ccccc1 was read as KCNQ2 enhance -7.37, KCNQ2 inh -7.37*, KCNQ2 block conf -26.5%*, KCNQ1 spec inactive, CHO parental ctr inactive and KCNQ2 patch conf inactive.
Screening COc1cccc(Oc2nnnn2-c2ccccc2)c1 returned KCNQ2 inh inactive.
For Cc1nnc(SC(C)C(=O)NC2CCCc3ccccc32)n1-c1ccccc1 (stereo not given) the results were KCNQ2 enhance -6.64, KCNQ2 inh -6.64*, KCNQ2 block conf -37.0%*, KCNQ1 spec inactive, CHO parental ctr inactive and KCNQ2 patch conf active.
`N/C(=N\OC(=O)c1cc(-c2ccccc2)nc2ccccc12)c1cccnc1` gave KCNQ2 inh inactive.
CC(C)CCNC(=O)COc1cccc2c1OC(C)(C)C2 was read as KCNQ2 enhance 0.68 and KCNQ2 inh inactive.
For O=C(Nn1c(SCc2cccc([N+](=O)[O-])c2)nc2ccccc2c1=O)c1ccccc1 the results were KCNQ2 enhance -8.92, KCNQ2 inh -8.92*, KCNQ2 block conf -37.5%*, KCNQ1 spec -40.5%*, CHO parental ctr -32.5%* and KCNQ2 patch conf active.
For COc1ccc(OCC(O)CNC(C)c2ccccc2)cc1 (stereo not given) the results were KCNQ2 enhance 0.41 and KCNQ2 inh inactive.
